Screens (PubChem)
Pf growth 48h: Primary qHTS for delayed death inhibitors of the malarial parasite plastid, 48 hour incubation; P. falciparum luciferase growth in erythrocytes, 48 h; Potency, µM (series often up to 28.7 µM), most hits filed as inhibitors; hit rate 5.9% among 310,000; AID 504832, 2011
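Luminescence readout; reporter = integrated firefly luciferase in P. falciparum. RBC culture at 2% hematocrit, 0.1% parasitemia final, 37 C/5% CO2; decreased signal taken as growth inhibition.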
Giardia FBPA inh: qHTS Assay for Inhibitors of Fructose-1,6-bisphosphate Aldolase from Giardia Lamblia. Potency, µM (doses to about 59.6 µM), actives largely listed as inhibitors. A8B2U2. hit rate 0.71% among 290,000. purified Giardia FBPA; further: nearly all actives have a fitted effect of over 55% in size
Target sequence (A8B2U2 whole entry, looked up): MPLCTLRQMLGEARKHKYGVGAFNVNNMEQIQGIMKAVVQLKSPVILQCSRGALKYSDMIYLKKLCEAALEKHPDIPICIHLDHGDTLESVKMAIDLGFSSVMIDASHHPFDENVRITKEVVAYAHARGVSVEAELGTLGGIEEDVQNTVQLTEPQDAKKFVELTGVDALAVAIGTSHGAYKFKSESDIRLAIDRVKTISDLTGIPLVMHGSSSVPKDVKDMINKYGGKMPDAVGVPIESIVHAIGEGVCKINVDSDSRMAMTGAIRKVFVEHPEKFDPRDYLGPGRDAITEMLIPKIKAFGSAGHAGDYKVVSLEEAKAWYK
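Giardia FBPA (40 nM reagent) was preincubated 10 min at RT with compound (up to 57.5 uM final), then substrate plus GAPDH/TPI/NAD/arsenate coupling system with diaphorase/resazurin was added; resorufin fluorescence (525/598 nm) was read after 20 min.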
HCMV inh: qHTS Assay for inhibitors of the human cytomegalovirus (HCMV). HFF cells, HCMV-luciferase reporter, 72 h; stronger effect = lower value. hit rate 4.5% among 410,000. activity change, negative = inhibition, % at 57.5 µM. AID 1259415, 2018; in the data active means activity change below about -60%; inconclusive means no clear call, values can overlap the other calls; inactive means above about -39%
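HFF cells seeded 16 h at 37C, treated with compounds, infected with luciferase-reporter HCMV at MOI 1 PFU/cell; luciferase read at 72 h post infection, normalized to buffer-only and Salinomycin controls.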
Pf growth 96h: Primary qHTS for delayed death inhibitors of the malarial parasite plastid, 96 hour incubation; P. falciparum luciferase reporter growth, 96 h; Potency, µM (doses to about 28.7 µM), actives largely listed as inhibitors; hit rate 6.9% among 320,000
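Readout is luminescence from an integrated firefly luciferase in P. falciparum. Red cells, 2% hematocrit and 0.05% parasitemia final, were cultured with compound through two parasite generations (96 hours) at 37 C, 5% CO2.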
Sm TGR block: qHTS Assay for the Inhibitors of Schistosoma Mansoni Peroxiredoxins. Potency, µM (top dose mostly 114 µM), hits mostly inhibitors. hit rate 3% among 360,000. purified TGR, DTNB reduction, TNB absorbance 405 nm; further: nearly all actives have a fitted effect of over 60% in size
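First, TGR (20 nM dispensed) and NADPH were mixed with compound. Second, a 15 min room-temperature incubation followed. Third, further NADPH and then DTNB were added to start the reaction. Finally, TNB absorbance was monitored kinetically.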
Hits are given with their value; – = inactive; ? = inconclusive; · = not tested or not shown; ! = a repeat was not active; [ ] = dose if it differs, or a comment. Hits are enriched below; roughly 14% of the tested compounds scored in any of these assays. Unless noted, the call rests on the fitted dose curve; in most records, active means well fitted curve in the direction sought with a large enough effect; inconclusive means small, poorly fitted or top-dose-only effect, or another doubt; inactive means no such curve, though single readings can be large; an effect the other way counts as inactive or inconclusive.

SMILES	Pf growth 48h	Giardia FBPA inh	HCMV inh	Pf growth 96h	Sm TGR block
Cc1ccccc1OCCNC(=O)CSc1ccc(C(F)(F)F)cc1[N+](=O)[O-]	–	–	–	?	–
C[C@@H]1O[C@@H](O[C@H]2C[C@@H](O)[C@@]3(CO)[C@H]4[C@H](O)C[C@]5(C)[C@@H](C6=CC(=O)OC6)CC[C@]5(O)[C@H]4CC[C@@]3(O)C2)[C@@H](O)[C@H](O)[C@H]1O	–	·	·	–	·
CC(C)OCCCN1C(=O)c2[nH]nc(-c3ccccc3O)c2C1c1ccc(OCc2ccccc2)cc1 (stereo not drawn)	·	·	-98.4	·	–
O=C(c1ccc2ccccc2n1)N(CCO)Cc1ccccc1	–	–	–	–	–
Cc1ccc2[nH]cc(CCNC(=O)c3ccco3)c2c1	–	–	–	–	–
CCOC(=O)c1c(-n2c(C)cc(/C=C3\C(=O)NC(=O)N(C)C3=O)c2C)sc2c1CCCC2	?	–	–	3.7µM	–
CC1OC(O[C@H]2C[C@@H](O)[C@]3(CO)[C@@H]4C(CC[C@]3(O)C2)[C@@]2(O)CC[C@H](C3=CC(=O)OC3)[C@@]2(C)C[C@H]4O)C(O)C(O)C1O (stereo partly drawn)	–	·	·	1.3µM	·
CCOC(=O)N1CCC(NC(=O)c2ccc3c(c2)N=C(CC)c2cc(C)ccc2S3)CC1	?	–	–	–	–
COc1ccc(-c2cc3ccccc3n2CC(O)Cn2nc(C)cc2C)cc1 (stereo not drawn)	2.33µM	–	–	–	–
CN(C[C@H](Cc1ccccc1)N(C[C@H](Cc1cccc2ccccc12)N(CCc1ccccc1)N=O)N=O)N=O	?	–	–	?	35.5µM
O=c1oc(Cl)c(Cl)c2ccccc12	?	–	?	–	3.16µM
CC(=O)Nc1ccc(NC(=O)C(C)OC(=O)c2ccc3[nH]c(C)c(C)c3c2)cc1 (stereo not drawn)	–	·	–	–	–
CCOc1ccc(C2c3c(-c4cc(C)ccc4O)n[nH]c3C(=O)N2Cc2cccnc2)cc1OCC (stereo not drawn)	·	·	–	·	–
Cc1cccc(C)c1Nc1c(-c2ccccn2)nc2c(C)cccn12	·	·	-68.8	·	–
O=C(Nc1ccc2oc(-c3ccncc3)nc2c1)c1ccco1	?	–	–	–	35.5µM
O=C(NC(N1CCCCCC1)C(Cl)(Cl)Cl)c1ccccc1Cl (stereo not drawn)	–	–	–	–	?
O=C(Nc1ccc(N2CCOCC2)cc1N1CCOCC1)c1ncoc1-c1cccc(F)c1	11.7µM	·	–	–	–
CC12CC3CC(C)(C1)CC(N)(C3)C2	?	–	?	6.75µM!	–
c1ccc(C(c2ccccc2)N2CC3(CCNCC3)C2)cc1	·	–	·	·	·
Cc1cc(N2CCN(c3ccccc3)CC2)n2ncnc2n1	–	–	?	–	–
O=C(NCCc1ccccc1)C(=O)NCCC1CCCCN1S(=O)(=O)c1cccs1 (stereo not drawn)	?	·	–	?	–
COc1ccc(C2c3c(-c4ccccc4O)n[nH]c3C(=O)N2CCc2ccccc2)cc1 (stereo not drawn)	·	·	-67.2	·	–
COc1ccc(-c2csc(NC(=O)C(CC(=O)O)N3CCOCC3)n2)cc1 (stereo not drawn)	1.31µM	–	–	11.7µM	–
CCOc1ccccc1C(=O)N1CCN=C1SC	·	–	–	14.7µM	–
Cc1cc(=O)n(CCc2ccccc2)c(O)c1C#N	–	?	–	–	?
SMILES	Pf growth 48h	Giardia FBPA inh	HCMV inh	Pf growth 96h	Sm TGR block
O=C(O)C1C2CCC(O2)C1C(=O)Nc1ccc(F)c(Cl)c1 (stereo not drawn)	–	–	–	11.7µM	–
Cc1c(/C(O)=C2\C(=O)C(=O)N(CCCN(C)C)C2c2ccccc2)cnn1-c1ccccc1 (stereo not drawn)	–[5.75 µM]	–	?	–	–
O=C(Cc1ccsc1)NNC(=O)c1ccccc1O	–	·	-61.4	–	–
COc1cc2c(cc1OC)C1[C@H]3C(=CC[C@H]1OC2O)CCN3C (stereo partly drawn)	·	·	-102.6	·	·
Cc1ccc(-c2nc(C(=O)NCCCN3CCOCC3)cc3c2[nH]c2ccccc23)cc1	5.86µM	–	–	6.57µM	–
COC(=O)C1=C(C)N(Cc2ccco2)C(=O)/C1=C\c1ccc(N(C)C)cc1	–	–	–	–	–
COc1ccc(NC(=O)CCc2nnc3n(C)c(=O)c4sccc4n23)cc1	·	·	–	·	–
COc1ccc(S(=O)(=O)N2CCC(C)CC2)cc1OC	–	–	–	–	–
Cc1ccc(C)c(/C(O)=C2/C(=O)C(=O)N(CCN3CCOCC3)C2c2ccc(C)o2)c1 (stereo not drawn)	–	–	–	–	?
COc1ccc(Nc2cc(C(=O)NCCCN3CCOCC3)c3ccccc3n2)cc1OC	·	–	–	–	–
Cc1c(/C(O)=C2/C(=O)C(=O)N(CCN3CCOCC3)C2c2ccccn2)cnn1-c1ccccc1 (stereo not drawn)	–	?	-78.2	?	22.4µM
FC(F)(F)c1cc(C(F)(F)F)c2ccc(N/N=C/c3ccccc3)nc2n1	–	–	–	0.47µM	–
CCCCCCn1c(-c2cccs2)n[nH]c1=S	–	–	-80	–	–
CC[C@H]1CN2CCC1C[C@@H]2[C@H](O)c1ccnc2ccc(OC)cc12 (stereo partly drawn)	·	·	–	·	·
O=C(Cn1c2ncccc2c(=O)n1-c1ccccc1)Nc1ccc(F)c(F)c1	·	·	–	·	–
COC(=O)C1=C(C)N(c2ccc(C)c(C)c2)/C(=C/c2ccco2)C1=O	–	–	·	–	35.5µM
CCN(Cc1nc2cc(Cl)ccc2c(=O)[nH]1)C(=O)c1cccc(OCc2c(C)noc2C)c1	?	·	–	–	–
CCC1=Nc2cc(C(=O)NC3CCC(C)CC3)ccc2Sc2ccc(C)cc21 (stereo not drawn)	·	·	-82	·	–
CCOc1ccc(C(=O)N2CCN=C2SC)cc1OCC	?	–	–	–	–
COc1ccc2c(c1OC)CN(C)CCc1cc3c(cc1C(=O)C2)OCO3	?	–	–	–	–
O=c1cc(-c2ccco2)oc2c1ccc1ccccc12	·	–	–	–	–
Cc1cc(-n2c(C)cc(C(=O)CN3C(=O)NC4(CCCC4)C3=O)c2C)no1	?	–	–	–	–
O=C(NCCOc1ccc(Cl)cc1)c1ccc2c(c1)OCCO2	–	·	–	–	–
CCCC1=Nc2cc(C(=O)NC3CCCCC3)ccc2Sc2ccc(C)cc21	·	·	-91	·	–
C[C@@H]1O[C@@H](O[C@H]2C[C@@H](O)[C@]3(CO)[C@@H]4C(CC[C@]3(O)C2)[C@@]2(O)CC[C@H](C3COC(=O)C3)[C@@]2(C)C[C@H]4O)[C@H](O)[C@H](O)[C@H]1O (stereo partly drawn)	–	·	-99	–	–
SMILES	Pf growth 48h	Giardia FBPA inh	HCMV inh	Pf growth 96h	Sm TGR block
CCOC(=O)N1CCN(C(=O)C(CC(C)C)NS(=O)(=O)c2ccc3c(c2)oc(=O)n3C)CC1 (stereo not drawn)	·	–	–	10µM	–
CCCCCC(=O)Nc1nc(C)c(-c2csc(Nc3cc(Cl)ccc3OC)n2)s1	7.38µM	–	–	3.7µM	–
Cc1ccc(C(=O)C(C(=O)/C=C/c2ccccc2)=C2SCCCS2)cc1	5.22µM	–	-97.1	9.28µM	–
O=C(Nc1ccnn1C1CCN(C2CCOCC2)CC1)c1cccc(F)c1	–	·	–	–	–
Cc1ccc(/C=C/C(=O)NCCc2c[nH]c3ccccc23)o1	–	–	–	–	14.1µM
CCCC1=Nc2cc(C(=O)NC3CCCC3)ccc2Sc2ccc(C)cc21	·	·	-79	·	–
CC(C)c1ccc(C2c3c(-c4ccccc4O)n[nH]c3C(=O)N2CCc2ccccc2)cc1 (stereo not drawn)	·	·	-100.2	·	–
CCCCCCCc1c(O)nc(SCC(=O)O)[nH]c1=O	–	–	–	–	–
